Common to all, as to experiment: PBM; 200 nM protein, PBS
What all share (conditions): dsDNA, one strand shown

Experiment [1] addresses T1, NKX2-4 (Homo sapiens, UniProt Q9H2Z4 175-261, P217L).
T1 sequence: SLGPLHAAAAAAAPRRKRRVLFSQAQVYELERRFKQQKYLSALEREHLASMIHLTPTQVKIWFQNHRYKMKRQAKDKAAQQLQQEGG

Experiment [2] addresses T2, NKX2-4 (Homo sapiens, UniProt Q9H2Z4 175-261, T231S).
T2 sequence: T1 sequence with L43P, T57S

The target of experiment [3] is T3, NKX2-4 (Homo sapiens, UniProt Q9H2Z4 175-261).
T3 sequence: T1 sequence with L43P

The target of experiment [4] is T4, NKX2-4 (Homo sapiens, UniProt Q9H2Z4 175-261, R246Q).
T4 sequence: T1 sequence with L43P, R72Q

Numbering of substitutions follows the chain as printed.

As for CTCTTGAA, the binding signal is 12.5 upbm affinity estimate (log intensity, higher = more binding, comparable within an allelic series) in experiment [1]; 12.8 upbm affinity estimate (log intensity, higher = more binding, comparable within an allelic series) in experiment [2]; 12.3 upbm affinity estimate (log intensity, higher = more binding, comparable within an allelic series) in experiment [3]; 13 upbm affinity estimate (log intensity, higher = more binding, comparable within an allelic series) in experiment [4].

TCATCGAA: the binding signal is 11.4 upbm affinity estimate (log intensity, higher = more binding, comparable within an allelic series) in experiment [1]; 11.5 upbm affinity estimate (log intensity, higher = more binding, comparable within an allelic series) in experiment [2]; 11.2 upbm affinity estimate (log intensity, higher = more binding, comparable within an allelic series) in experiment [3]; 11.5 upbm affinity estimate (log intensity, higher = more binding, comparable within an allelic series) in experiment [4].

For AACGCTGG, the binding signal is 9.65 upbm affinity estimate (log intensity, higher = more binding, comparable within an allelic series) in experiment [1]; 9.71 upbm affinity estimate (log intensity, higher = more binding, comparable within an allelic series) in experiment [2]; 9.67 upbm affinity estimate (log intensity, higher = more binding, comparable within an allelic series) in experiment [3]; 9.82 upbm affinity estimate (log intensity, higher = more binding, comparable within an allelic series) in experiment [4].

Take GTCCCACA: the binding signal is 9.65 upbm affinity estimate (log intensity, higher = more binding, comparable within an allelic series) in experiment [1]; 9.69 upbm affinity estimate (log intensity, higher = more binding, comparable within an allelic series) in experiment [2]; 9.67 upbm affinity estimate (log intensity, higher = more binding, comparable within an allelic series) in experiment [3]; 9.68 upbm affinity estimate (log intensity, higher = more binding, comparable within an allelic series) in experiment [4].

As to CAAGCCAG, the binding signal in experiment [1] is 9.67 upbm affinity estimate (log intensity, higher = more binding, comparable within an allelic series); in experiment [2], 9.62 upbm affinity estimate (log intensity, higher = more binding, comparable within an allelic series); in experiment [3] it was 9.56 upbm affinity estimate (log intensity, higher = more binding, comparable within an allelic series); in experiment [4], 9.73 upbm affinity estimate (log intensity, higher = more binding, comparable within an allelic series).

Take GTACTCAA: the binding signal in experiment [1] is 12.6 upbm affinity estimate (log intensity, higher = more binding, comparable within an allelic series); in experiment [2] it was 13 upbm affinity estimate (log intensity, higher = more binding, comparable within an allelic series); in experiment [3] it was 12.5 upbm affinity estimate (log intensity, higher = more binding, comparable within an allelic series); in experiment [4], 13.1 upbm affinity estimate (log intensity, higher = more binding, comparable within an allelic series).

For the sequence CCGCTAGG, the binding signal is 9.61 upbm affinity estimate (log intensity, higher = more binding, comparable within an allelic series) in experiment [1]; 9.55 upbm affinity estimate (log intensity, higher = more binding, comparable within an allelic series) in experiment [2]; 9.61 upbm affinity estimate (log intensity, higher = more binding, comparable within an allelic series) in experiment [3]; 9.6 upbm affinity estimate (log intensity, higher = more binding, comparable within an allelic series) in experiment [4].

Consider ACCGCAAC, for which the binding signal is 9.55 upbm affinity estimate (log intensity, higher = more binding, comparable within an allelic series) in experiment [1]; 9.45 upbm affinity estimate (log intensity, higher = more binding, comparable within an allelic series) in experiment [2]; 9.49 upbm affinity estimate (log intensity, higher = more binding, comparable within an allelic series) in experiment [3]; 9.62 upbm affinity estimate (log intensity, higher = more binding, comparable within an allelic series) in experiment [4].

AAAGCACT: the binding signal in experiment [1] is 11.7 upbm affinity estimate (log intensity, higher = more binding, comparable within an allelic series); in experiment [2], 11.9 upbm affinity estimate (log intensity, higher = more binding, comparable within an allelic series); in experiment [3] it was 11.6 upbm affinity estimate (log intensity, higher = more binding, comparable within an allelic series); in experiment [4] it was 11.9 upbm affinity estimate (log intensity, higher = more binding, comparable within an allelic series).

On to CAGCCCAG, for which the binding signal is 9.47 upbm affinity estimate (log intensity, higher = more binding, comparable within an allelic series) in experiment [1]; 9.32 upbm affinity estimate (log intensity, higher = more binding, comparable within an allelic series) in experiment [2]; 9.45 upbm affinity estimate (log intensity, higher = more binding, comparable within an allelic series) in experiment [3]; 9.54 upbm affinity estimate (log intensity, higher = more binding, comparable within an allelic series) in experiment [4].

In the case of GCGCGACA, the binding signal in experiment [1] was 9.99 upbm affinity estimate (log intensity, higher = more binding, comparable within an allelic series); in experiment [2] it was 10 upbm affinity estimate (log intensity, higher = more binding, comparable within an allelic series); in experiment [3], 10 upbm affinity estimate (log intensity, higher = more binding, comparable within an allelic series); in experiment [4], 10.1 upbm affinity estimate (log intensity, higher = more binding, comparable within an allelic series).

For the sequence ATGTCCGG, the binding signal in experiment [1] is 9.39 upbm affinity estimate (log intensity, higher = more binding, comparable within an allelic series); in experiment [2], 9.43 upbm affinity estimate (log intensity, higher = more binding, comparable within an allelic series); in experiment [3] it was 9.4 upbm affinity estimate (log intensity, higher = more binding, comparable within an allelic series); in experiment [4] it was 9.49 upbm affinity estimate (log intensity, higher = more binding, comparable within an allelic series).

As for GAACTGGC, the binding signal in experiment [1] is 9.51 upbm affinity estimate (log intensity, higher = more binding, comparable within an allelic series); in experiment [2] it was 9.49 upbm affinity estimate (log intensity, higher = more binding, comparable within an allelic series); in experiment [3], 9.54 upbm affinity estimate (log intensity, higher = more binding, comparable within an allelic series); in experiment [4] it was 9.65 upbm affinity estimate (log intensity, higher = more binding, comparable within an allelic series).

TCCACTCA: the binding signal in experiment [1] was 12.4 upbm affinity estimate (log intensity, higher = more binding, comparable within an allelic series); in experiment [2], 12.8 upbm affinity estimate (log intensity, higher = more binding, comparable within an allelic series); in experiment [3], 12.3 upbm affinity estimate (log intensity, higher = more binding, comparable within an allelic series); in experiment [4], 12.8 upbm affinity estimate (log intensity, higher = more binding, comparable within an allelic series).

For CCGAGACG, the binding signal in experiment [1] was 9.51 upbm affinity estimate (log intensity, higher = more binding, comparable within an allelic series); in experiment [2], 9.47 upbm affinity estimate (log intensity, higher = more binding, comparable within an allelic series); in experiment [3], 9.47 upbm affinity estimate (log intensity, higher = more binding, comparable within an allelic series); in experiment [4], 9.44 upbm affinity estimate (log intensity, higher = more binding, comparable within an allelic series).

For the sequence GTCAAGGA, the binding signal in experiment [1] was 11.7 upbm affinity estimate (log intensity, higher = more binding, comparable within an allelic series); in experiment [2], 11.9 upbm affinity estimate (log intensity, higher = more binding, comparable within an allelic series); in experiment [3] it was 11.6 upbm affinity estimate (log intensity, higher = more binding, comparable within an allelic series); in experiment [4], 11.6 upbm affinity estimate (log intensity, higher = more binding, comparable within an allelic series).

For the sequence GGCGTGCA, the binding signal is 9.59 upbm affinity estimate (log intensity, higher = more binding, comparable within an allelic series) in experiment [1]; 9.54 upbm affinity estimate (log intensity, higher = more binding, comparable within an allelic series) in experiment [2]; 9.62 upbm affinity estimate (log intensity, higher = more binding, comparable within an allelic series) in experiment [3]; 9.63 upbm affinity estimate (log intensity, higher = more binding, comparable within an allelic series) in experiment [4].

For the sequence ACGAGTAT, the binding signal is 11.5 upbm affinity estimate (log intensity, higher = more binding, comparable within an allelic series) in experiment [1]; 11.7 upbm affinity estimate (log intensity, higher = more binding, comparable within an allelic series) in experiment [2]; 11.4 upbm affinity estimate (log intensity, higher = more binding, comparable within an allelic series) in experiment [3]; 11.6 upbm affinity estimate (log intensity, higher = more binding, comparable within an allelic series) in experiment [4].
